Compound activity deposited in PubChem BioAssay by National Center for Advancing Translational Sciences (NCATS).
KCNH2 3.1 inh: qHTS for Inhibitors of KCHN2 3.1: Mutant qHTS. 340,000 compounds, 0.95% hits. activity change, % (tested at about 1.8 µM). U2OS KCNH2 3.1, thallium flux FluxOr; stronger effect = lower value;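 active = maximum activity change below -70%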;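 note: thallium influx rate constant from kinetic fluorescence after stimulation buffer; % is set by controls: 0 for no effect and ±100 for the full control effect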
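Kinetic fluorescence (2 min after stimulation buffer) measures Tl+ influx through KCNH2 3.1 expressed by viral transduction in U2OS cells; the rate constant is normalized against DMSO controls serving as positive and negative references.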
TRPML1 ag: qHTS for Agonists of the Human Mucolipin Transient Receptor Potential 1 (TRPML1); 410,000 compounds, 0.12% hits; activation, % (test concentration not listed); Mucolipin-1 (Homo sapiens), Q9GZU1; TRPML1-expressing cells, Ca2+ dye fluorescence, FDSS; AID 624414, 2012; in the data active = activation above about 50%; note: 0% is about no effect
Target sequence (Q9GZU1 whole entry, looked up): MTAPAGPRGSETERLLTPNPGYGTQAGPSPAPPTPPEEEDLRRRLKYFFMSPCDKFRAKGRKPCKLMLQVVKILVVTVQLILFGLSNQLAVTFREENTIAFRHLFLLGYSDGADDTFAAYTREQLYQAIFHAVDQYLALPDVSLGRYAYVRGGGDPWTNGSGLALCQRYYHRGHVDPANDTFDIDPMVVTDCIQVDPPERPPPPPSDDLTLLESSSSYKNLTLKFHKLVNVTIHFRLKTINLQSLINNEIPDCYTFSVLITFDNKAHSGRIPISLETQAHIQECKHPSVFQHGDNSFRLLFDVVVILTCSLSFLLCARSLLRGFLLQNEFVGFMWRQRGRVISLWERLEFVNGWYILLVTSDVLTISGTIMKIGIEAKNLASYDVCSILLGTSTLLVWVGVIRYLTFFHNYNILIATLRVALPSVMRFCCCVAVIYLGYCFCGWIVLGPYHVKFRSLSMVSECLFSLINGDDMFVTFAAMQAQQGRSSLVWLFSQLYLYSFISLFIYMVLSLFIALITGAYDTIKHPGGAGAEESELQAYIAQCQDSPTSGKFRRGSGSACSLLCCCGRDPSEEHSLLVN
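Cells: TRPML1-DL, 1X Tet inducer, ~16 h at 37 degrees C/5% CO2. Dye: ABD Ca8 no-wash + quencher, 45-90 min RT. Read: 10 s baseline, compound add, 110 s agonist phase; 54-4 EC80 (4uM final), 110 s antagonist phase.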
PTAP TSG101 blk: qHTS Assay for Iinhibitors of HIV-1 Budding by Blocking the Interaction of PTAP/TSG101 | Tumor susceptibility gene 101 protein (Homo sapiens), Q99816 | Fluorescence polarization, FITC-PTAP peptide / Tsg101 binding | Potency, µM (titrated, usually from 115 µM), inactives show at the top dose activity change, negative = inhibition, usual class: inhibitors | 340,000 tested, under 10 active; active = well fitted inhibition curve with a large enough effect in the main read-out, with a control signal flat, not every such curve was filed as active; note: potency is the fitted concentration of half-maximal effect; % of control where 0% means no effect
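Compounds were pin-transferred onto Tsg101 binding domain (10 uM final) in HEPES pH 7.5 buffer, then FITC-PTAP peptide was added at 50 nM final. After 20 min at RT, polarization reported peptide displacement across a qHTS concentration series.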
hERG WT inh: qHTS for Inhibitors of KCHN2 3.1: Wildtype qHTS; Voltage-gated inwardly rectifying potassium channel KCNH2 (Homo sapiens), Q12809; U2OS, BacMam KCNH2, thallium flux FluxOr; stronger effect = lower value; activity change, % at 1.84 µM; 340,000 compounds, 0.37% hits; AID 720551, 2013;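 active = maximum activity change below -70%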; note: % is set by controls: 0 for no effect and ±100 for the full control effect
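U2OS cells were transduced with wild-type KCNH2 virus (2.03 x 10^8 / mL) for 4 h at room temperature, then cultured overnight at 37 C. Thallium flux was read with FluxOr dye. Rate constants were normalized to DMSO controls.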
GRP78 ERSR act: qHTS for Inducers of the Endoplasmic Reticulum Stress Response (ERSR) in Human Glioma: qHTS. U87-MG GRP78 promoter luciferase reporter, 16 h. Potency, µM, inactives show at the highest dose activation, most hits filed as activators. 420,000 compounds, 0.02% hits; active = well fitted activation curve with a large enough effect; note: potency is the fitted concentration of half-maximal effect; series mostly up to about 76 µM; % of control where 0% means no effect; nearly all actives have a fitted effect of over 35% in size
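Stably transfected U87-MG human glioma cells carrying a GRP78-based luminescent sensor were seeded at 1000 cells/well, pin-dosed with compounds and incubated 16 h. Luciferase reagent was then added, and end-point luminescence was read after 10 min at room temperature.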
TRPML1 blocker: qHTS for Inhibitors of the Human Mucolipin Transient Receptor Potential 1 (TRPML1); Mucolipin-1 (Homo sapiens), Q9GZU1; TRPML1-inducible cells, Ca2+ dye fluorescence, FDSS; stronger effect = lower value; inhibition of EC80 agonist-evoked calcium signal; activity change, negative = inhibition, % (no concentration beside the values); 390,000 compounds, 0.02% hits; in the data active = activity change below about -50%;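 note: stimulus is agonist 54-4 at its EC80 concentration; % is set by controls: 0 for no effect and ±100 for the full control effect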
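Tet-induced TRPML1-DL cells loaded with Ca8 no-wash calcium dye were read kinetically on FDSS. Compound addition was followed by EC80 agonist 54-4 (4 uM final); inhibition was read over 110 s.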
Numbers without * were called inactive; ? = inconclusive; / = no result shown. Hits are enriched below; roughly 1% of the tested compounds scored in any of these assays.

SMILES	KCNH2 3.1 inh	TRPML1 ag	PTAP TSG101 blk	hERG WT inh	GRP78 ERSR act	TRPML1 blocker
O=C(CN1CCCC1)NCc1ccccc1	18	0	0%	-23	0%	-4
N=C(N)c1ccc(OCCCOc2ccc(C(=N)N)cc2Br)c(Br)c1	/	/	/	/	-3%	/
O=C(Cc1nc2ccccc2[nH]1)c1ccc(Cl)cc1	0	0	-1%	-13	?	-10
COCC(=O)Nc1cc(C(=O)N2CCc3sccc3C2)c2c(c1)nc(-c1ccncc1)n2C	/	/	/	/	-2%	/
FC(F)(F)c1cc(C(F)(F)F)c2ccc(N3CCN(c4ccc(Cl)cc4)CC3)nc2n1	-90*	0	-3%	1	-1%	12
CCCN1CCC(=O)N([C@H](CSc2ccc(Br)cc2)c2ccccc2)CC1	-116*	-1	-3%	-130*	3%	2
CCOC(=O)C1(Cc2cccc(OC)c2)CCCN(Cc2cnn(C)c2)C1 (stereo not drawn)	9	1	-1%	-14	2%	5
CC(C)(C)OC(=O)N1CCC(NC(=O)c2nc[nH]c2C(=O)N2CCc3ccccc3C2)CC1	0	-1	-2%	6	0%	8
COc1ccc(OC)c(-c2nc(C(=O)NC3CCN(Cc4ccccc4)CC3)cc3c2[nH]c2ccccc23)c1	-97*	/	2%	?	1%	/
